# Screening data as filed in PubChem.
# HEK cytotox – Cytotoxic Profiling in HEK 293 Cell Line of Diverse Libraries Using Quantitative High-Throughput Screening | HEK 293 viability, ATP luminescence (CellTiter-Glo), 48-72 h | 94,000 compounds, 6.6% hits | AID 1345083, 2018 | Potency, µM (doses to about 115 µM), without a hit: at the top dose activity change, negative = cytotoxicity, actives largely listed as inhibitors; further: on the % scale 0 is the no-effect control and ±100 the full control effect; nearly all actives have a fitted effect of over 60% in size
#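 Cells seeded first (HEK 293, 250 cells/well), then compound added by pintool. Incubation ran 48 or 72 hr at 37 degree Celsius. CellTiter-Glo was added and luminescence imaged after 10 min at room temperature.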
# hNpr1 antagonist – Natriuretic polypeptide receptor (hNpr1) antagonism - Primary qHTS | 76,000 compounds, 1.6% hits | HEK293 hNpr1 GloSensor cGMP, ANP-stimulated luminescence | Potency, µM (top dose mostly 46.3 µM), for inactives: at the highest dose activity change, negative = inhibition, usual class: inhibitors | AID 1347048, 2019 | Atrial natriuretic peptide receptor 1 (Homo sapiens), P16066; calls by dose curve; further: on the % scale 0 is the no-effect control and ±100 the full control effect; nearly all actives have a fitted effect of over 60% in size
#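 HEK293 cells stably expressing human Npr1 and cGMP GloSensor pGS-40F, loaded 2 h with 2% GloSensor reagent, given compound 30 min at room temperature. Luminescence read before and 20 min after 0.1 nM hNppA.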
# GPT2 inhibitor – Primary qHTS assay for inhibitors of Glutamate pyruvate transaminase 2 (GPT2); Alanine aminotransferase 2 (Homo sapiens), Q8TD30; Recombinant GPT2, coupled pyruvate oxidase/HRP Amplex Red fluorescence; Potency, µM (highest dose often 57.7 µM), for the others: at the highest dose activity change, negative = inhibition, hits mostly inhibitors; 100,000 compounds, 0.25% hits; AID 1671188, 2021; further: on the % scale 0 is the no-effect control and ±100 the full control effect; nearly all actives have a fitted effect of over 60% in size
# Target sequence (Q8TD30 whole entry, looked up): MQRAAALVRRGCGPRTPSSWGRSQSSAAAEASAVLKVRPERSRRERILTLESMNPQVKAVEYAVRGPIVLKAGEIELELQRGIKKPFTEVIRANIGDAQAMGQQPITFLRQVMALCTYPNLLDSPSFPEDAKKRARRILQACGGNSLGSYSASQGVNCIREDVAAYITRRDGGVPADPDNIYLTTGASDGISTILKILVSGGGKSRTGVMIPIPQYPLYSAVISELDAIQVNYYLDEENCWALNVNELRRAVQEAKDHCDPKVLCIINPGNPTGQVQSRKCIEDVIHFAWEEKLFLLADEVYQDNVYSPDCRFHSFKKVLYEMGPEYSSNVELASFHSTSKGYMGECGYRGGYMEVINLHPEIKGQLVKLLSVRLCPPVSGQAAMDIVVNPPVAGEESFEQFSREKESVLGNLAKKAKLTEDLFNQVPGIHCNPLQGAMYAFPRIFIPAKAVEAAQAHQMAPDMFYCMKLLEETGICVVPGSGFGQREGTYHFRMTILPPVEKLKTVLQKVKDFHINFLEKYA
#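 Inhibition is scored from Amplex Red fluorescence generated when pyruvate oxidase and HRP act on pyruvate released by GPT2. Reactions contain 10ng/uL enzyme, 250uM a-KG and 2mM L-alanine and run 30 min at room temperature.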
# Luciferase inh – Firefly luciferase inhibition profiling of diverse chemical library using quantitative high-throughput screening | purified P. pyralis luciferase, luminescence, biochemical | Luciferin 4-monooxygenase (Photinus pyralis), P08659 | 76,000 compounds, 2.5% hits | Potency, µM (doses to about 115 µM), most hits filed as inhibitors; further: on the % scale 0 is the no-effect control and ±100 the full control effect; nearly all actives have a fitted effect of over 65% in size
#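 Luminescence read by CCD imager after adding enzyme (10nM final) to wells holding compound, titrated in qHTS. Substrates 10uM each D-luciferin and ATP; buffer 50mM Tris acetate pH 7.5, 10mM Mg acetate, Tween-20, BSA.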
# 3T3 cytotox – Cytotoxic Profiling in NIH 3T3 Cell Line of Diverse Libraries Using Quantitative High-Throughput Screening; NIH 3T3 viability, CellTiter-Glo ATP luminescence, 48-72 h; Potency, µM (doses to about 96.7 µM), for inactives: at the top dose activity change, negative = cytotoxicity, actives largely listed as inhibitors; 94,000 compounds, 4.3% hits; AID 1345082, 2018; further: on the % scale 0 is the no-effect control and ±100 the full control effect; nearly all actives have a fitted effect of over 55% in size
#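 NIH 3T3 cells at 400 cells/well received 23 nL of compound by pintool and were incubated 48 or 72 h at 37 °C. Viability was read as ATP-coupled CellTiter-Glo luminescence.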
# NPR1 antag cnf – Natriuretic polypeptide receptor (hNpr1) antagonism - Confirmation. 1,400 compounds, 76% hits. AID 1347044, 2019. shares compounds with hNpr1 antagonist. HEK293 hNpr1 cGMP GloSensor luminescence, ANP-stimulated. Potency, µM (top dose mostly 57.6 µM), inactives show at the top dose activity change, negative = inhibition, most hits filed as inhibitors; calls by dose curve; further: nearly all actives have a fitted effect of over 70% in size
# NPR2 antag – Natriuretic polypeptide receptor (hNpr2) antagonism - Subtype selectivity assay | shares compounds with hNpr1 antagonist | HEK293 hNpr2 GloSensor cGMP luminescence, CNP-stimulated | Potency, µM (series often up to 57.6 µM), for inactives: at the highest dose activity change, negative = inhibition, hits mostly inhibitors | 1,400 compounds, 67% hits | AID 1347046, 2019; calls by dose curve; further: nearly all actives have a fitted effect of over 70% in size
# FLuc inh counter – Natriuretic polypeptide receptor (hNpr1) antagonism - Confirmation firefly luciferase (FLuc) inhibition counterscreen; Potency, µM (highest dose often 57.6 µM), without a hit: at the top dose activity change, negative = inhibition, most hits filed as inhibitors; purified FLuc enzyme, luminescence, Km substrate; AID 1347047, 2019; shares compounds with hNpr1 antagonist; 1,400 compounds, 0.7% hits; further: 0% is about no effect
# GloSensor ctrl – Natriuretic polypeptide receptor (hNpr1) antagonism - Counterscreen GloSensor control cell line | shares compounds with hNpr1 antagonist | HEK293 GloSensor cGMP, SNP-stimulated, luminescence | Potency, µM (highest dose often 57.6 µM), inactives show top-dose activity change, negative = inhibition, usual class: inhibitors | 1,400 compounds, 69% hits | AID 1347051, 2019; calls by dose curve; further: on the % scale 0 is the no-effect control and ±100 the full control effect; nearly all actives have a fitted effect of over 70% in size
# The depositor's hits bear a star; i = inactive; ? = inconclusive; . = no result shown; [ ] = dose if it differs, or a comment. An excerpt weighted towards active compounds, which were near 10% of everything screened. Unless noted, the call rests on the fitted dose curve; in most records, active means well fitted curve in the direction sought with a large enough effect; inconclusive means small, poorly fitted or top-dose-only effect, or another doubt; inactive means no such curve, though single readings can be large; an effect the other way counts as inactive or inconclusive. Potency means the concentration at half of the fitted maximal effect.
SMILES,HEK cytotox,hNpr1 antagonist,GPT2 inhibitor,Luciferase inh,3T3 cytotox,NPR1 antag cnf,NPR2 antag,FLuc inh counter,GloSensor ctrl
COc1ccccc1Nc1ccnc(N2CCCC(C(=O)NCC(F)F)C2)n1 (centres undefined),?,.,i,.,?,.,.,.,.
Cc1ccccc1CN1CC[C@@H]2OCC(=O)N(C(C)C)[C@H]2CC1,?,7.9µM*,-11%[88.5 µM],i,-24%[138 µM],7.9µM*,13µM*,3%[86.2 µM],6.3µM*
COCc1cc(NCCSCc2ccccc2C)ncn1,?,11µM*,-3%,i,?,22µM*,19µM*,2%,15µM*
CCN(CC)C(=O)N1CC(Oc2ccc(-c3nc(C)no3)cc2)C1,?,16µM*,-4%,i,?,24µM*,?,0%,?
O=C(N[C@@H]1CCOC[C@H]1OCCO)C1(S(=O)(=O)c2ccccc2)CC1,-2%,4%,i,i,i,.,.,.,.
COc1ccc(NC(=O)c2cc3n(n2)CC(c2ccc4c(c2)OCO4)OC3)cc1Cl (centres undefined),?,?,i,i,-4%,?,-26%,-4%,?
COC(=O)CC(NC(=O)Nc1cccn2nc(C)nc12)c1ccccc1 (centres undefined),-11%,-9%,-1%,i,-11%,.,.,.,.
CC(NC1CCC2(CCNCC2)CC1)c1nc(-c2ccccn2)no1 (centres undefined),?,3%,1%[11.5 µM],i,-2%,.,.,.,.
CC(=O)c1cccc(NC(=O)O[C@@H]2CO[C@H]3[C@@H]2OC[C@@H]3NC(=S)Nc2cccc3ccccc23)c1,?,8.9µM*,?,i,?,12µM*,17µM*,0%,14µM*
COc1ccc(-c2nnc(C[C@@H]3C[C@@H](C(C)C)[C@H](CNc4ccccn4)C=C3C)o2)cc1,25µM*,16µM*,-14%[88.5 µM],i,35µM*,22µM*,28µM*,-1%[86.2 µM],22µM*
COC1CCN(C(=O)C(C)(C)Oc2nn(CCOc3ccccc3)c3ccccc23)CC1,89µM*,?,i,i,?,?,25µM*,-4%[86.2 µM],-1%[86.2 µM]
COc1ccc(CN2CCOC[C@H]2c2ncc(-c3ccc(C)cc3)[nH]2)cc1,?,-26%[70.6 µM],-6%[88.5 µM],i,100µM*,-29%[86.2 µM],?,1%[86.2 µM],-22%[86.2 µM]
c1ccc(-n2cc(CN3CCC(Oc4ccncc4)CC3)nn2)cc1,?,?,i,i,?,?,?,1%,?
Cn1cc(-c2ccccc2)cc1C(=O)N1CCCC1,?,-1%,i,i,-10%,.,.,.,.
COc1ccc(NC(=O)Cn2cccc2-c2nc(-c3ccc(F)cc3)no2)cc1Cl,-4%,-2%,i,i,-22%,.,.,.,.
O=C(c1csc(N2CCN(c3ccccc3)CC2)n1)N1CCN(c2ccccn2)CC1,-40%,13µM*,?,i,3%,27µM*,24µM*,0%,24µM*
O=C(c1ccc(F)cc1)N1CCC(Cc2nc(-c3ccc(F)cc3)no2)CC1,?,1.4µM*,i,i,?,1.7µM*,2.7µM*,-1%,1.9µM*
Cc1cc(Cl)ccc1-c1ccc(CNC2CN(C(=O)OC(C)(C)C)C2)cc1,?,.,1%,.,?,22µM*,22µM*,-1%,19µM*
O=C(c1ccc(F)cc1)N1CCC2(CC1)Cc1ccccc1NC2=O,-47%[172 µM],-1%[70.6 µM],-4%[88.5 µM],i,-15%[138 µM],.,.,.,.
CC(C)Cc1cn(CC2CCCN(C(=O)c3n[nH]c4c3CCCC4)C2)nn1 (centres undefined),?,14µM*,1%,i,?,19µM*,17µM*,?,15µM*
COc1ccc(C2Cn3nnc(-c4noc(C5CCCCC5)n4)c3CO2)cc1 (centres undefined),10%,-1%,-7%,i,i,?,?,1%,-5%
O=C(NCCc1cccc(Oc2ccccc2)c1)[C@H]1CCC[C@H](O)C1,?,14µM*,1%[11.5 µM],i,-35%,24µM*,22µM*,1%,22µM*
COc1ncc(-c2nc(-c3c(C)noc3C)cc3c2cc(C)n3CCN(C)C)cn1,?,-3%[70.6 µM],-8%[88.5 µM],i,?,.,.,.,.
O=C(c1ccc2oc(-c3ccc(C(F)(F)F)cc3)nc2c1)N1CCOCC1,?,-14%,i,i,?,.,.,.,.
CCN1c2cc(C(=O)Nc3cccc(C)c3)ccc2C(=O)N2CCCC21 (centres undefined),?,6%,i,i,?,.,.,.,.
CCN(CC1CCOCC1)C(=O)c1cc(COc2ccccc2F)[nH]n1,-11%,5%,-3%,i,-1%,.,.,.,.
COc1ccc(C(=O)N2CCC3(CC2)N=C(c2cccc(Br)c2)NO3)c(OC)c1,?,11µM*,4%,i,?,24µM*,24µM*,6%,22µM*
COc1ccc(C2=NOC3(CCN([S+](=O)([O-])c4cccc(OC)c4)C3)C2)cc1 (centres undefined),28µM*,13µM*,4%,i,?,24µM*,27µM*,0%,24µM*
Cc1ccc(CN2CCN(C(=O)c3ccc4c(c3)C(O)CCCCCN4C)CC2)cc1 (centres undefined),40µM*,11µM*,i,i,?,22µM*,19µM*,1%,17µM*
